Assay outcomes as filed in PubChem BioAssay.
Only some compounds are listed: those with a hit (about 27% of all), similar ones and a draw of the others.
sEH inh: soluble epoxide hydrolase inhibitors, primary screen, biochemical, human sEH; recombinant human sEH enzymatic activity assay; 91,000 tested, 0.34% active; inhibition, % at 2 µM; in the data active = inhibition above about 80%
CYP2C19 activ: human CYP2C19 activators, primary screen, biochemical, luminescence; Cytochrome P450 2C19 (Homo sapiens), P33261; recombinant CYP2C19, luciferin-H EGE luminescence; hits give high values; 0 = fully inhibited enzyme, 1 = untreated enzyme; activation factor at 5 µM; 96,000 tested, under 10 active;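 active = activation factor of at least 2 at 5 µM in the primary screen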;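 note: 0 = wells with 2.5 mM tranylcypromine and 1 = vehicle-only wells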
CYP2C19 inh: blockers of cytochrome P450 2C19 activity – biochemical, luminescence, ADME assay, primary screen | P33261 | 96,000 tested, 21% active | inhibition, % at 5 µM | CYP2C19 Supersomes, luciferin-H EGE luminescence, 30 min;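 active = CYP2C19 inhibition above a set limit at 5 µM in the primary screen, cut at about 50% in these data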;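 note: plate controls were negative control wells for no effect and 2.5 mM tranylcypromine positive control for full effect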
CYP2C9 inhib: blockers of cytochrome P450 2C9 activity – biochemical, luminescence, ADME assay, primary screen. P11712. CYP2C9 Supersomes, luciferin-H conversion. inhibition, % at 5 µM. 96,000 tested, 20% active. AID 777, 2007;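 active = blocking of liver enzyme CYP2C9 beyond about 50% at 5 µM, limit read from the data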
sEH activator: soluble epoxide hydrolase activators, primary screen, biochemical, human sEH | purified human sEH enzymatic activity, activator screen | activation, % at 2 µM | 91,000 tested, 0.04% active; in the data active = activation above about 37%
CYP2C9 act: human CYP2C9 activators, primary screen, biochemical, luminescence | Cytochrome P450 2C9 (Homo sapiens), P11712 | recombinant CYP2C9, luciferin-H conversion; hits give high values; factor 1 = untreated enzyme, 0 = blocked | activation factor at 5 µM | 96,000 tested, 1.4% active | AID 1024, 2008;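 active = activation factor of 2 or more for CYP2C9 at a 5 µM dose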;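 note: 0 = sulfaphenazole-blocked wells and 1 = vehicle-only wells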
An asterisk follows results filed as active; / = not tested or not shown.

SMILES	sEH inh	CYP2C19 activ	CYP2C19 inh	CYP2C9 inhib	sEH activator	CYP2C9 act
Cn1c(=O)c2c(nc(Br)n2Cc2c(F)cccc2Cl)n(C)c1=O	/	0.8	20	3	/	1
CCn1nc(C(=O)OCC(=O)c2c[nH]c3ccccc23)c2ccccc2c1=O	-9	0.7	32	72*	10	0.3
O=C(OCC(=O)c1ccccc1Br)c1ccccn1	-14	1	0	-5	12	1
c1ccc(-c2nnn(C34CC5CC(CC(C5)C3)C4)n2)cc1	-6	1	2	20	7	0.8
CCc1c(C)sc(NC(=O)C2CC2c2ccccc2)c1C(N)=O (stereo unspecified)	0	0.6	42	22	-2	0.8
Cn1c(N)c(C(=O)COC(=O)C2CCC(C(C)(C)C)CC2)c(=O)n(C)c1=O (stereo unspecified)	19	0.8	19	-32	-16	1.3
CCOC(=O)CC1(CC(=O)OCC)NC(=O)c2c(C)sc(C(=O)OCC)c2N1	-14	0	96*	48	15	0.5
N#Cc1ccc(Cl)cc1NC(=O)COC(=O)c1ccc2c(c1)OCCO2	-5	0.8	18	15	7	0.8
COc1ccccc1N1CCN(C(=O)c2cccc(N3C(=O)NC4CC3(C)Oc3ccccc34)c2)CC1 (stereo unspecified)	-6	1	4	13	9	0.9
CC(=O)Nc1ccc(S(=O)(=O)NC2=C(N3CCN(Cc4ccccc4)CC3)C(=O)c3ccccc3C2=O)cc1	5	0.2	76*	80*	-6	0.2
O=C(Nc1ccc(OCC(=O)N2CCC(Cc3ccccc3)CC2)cc1)c1ccco1	16	0.1	95*	87*	-17	0.1
CN=C(Nc1ccc(C(=O)OC)cc1)SC1CC(=O)N(c2ccccc2F)C1=O (stereo unspecified)	5	0.8	16	49	-2	0.5
CNCc1ccccc1Sc1ccc(OC)cc1	7	0.3	65*	10	-6	0.9
Cc1nn(-c2ccccc2)c2sc(C(=O)C(C#N)c3ccccn3)cc12 (stereo unspecified)	/	0.9	9	37	/	0.6
Cc1oc2c(cc(NS(=O)(=O)c3ccc4c5c(cccc35)C(=O)N4)c3ccccc32)c1C(=O)OC(C)C	7	0.6	39	89*	-7	0.1
Cc1nn(CC(=O)NCc2ccc(OC(C)C)cc2)c(=O)c2cc3occc3n12	4	0.9	8	-32	-4	1.3
O=C(CSc1cn(CCNC(=O)c2cccs2)c2ccccc12)NC1CCCC1	6	0.3	69*	82*	-9	0.2
CC(=O)Nc1ccccc1-c1nc2ccc(C(=O)N3CCN(c4ccccc4)CC3)cc2[nH]c1=O	15	0.9	13	41	-16	0.6
O=C(CN1CCCc2ccccc21)NC(=O)NCc1ccco1	-10	0.3	69*	46	7	0.5
Cc1csc(SCC(=O)Nc2cc(C(C)(C)C)nn2-c2ccccc2)n1	/	0.3	71*	80*	/	0.2
O=C(CN(C1CCCCC1)S(=O)(=O)c1ccccc1)N1CCCC1	5	0.8	16	51*	-7	0.5
COc1ccc(-n2nnc3c(=O)n(C/C=C/c4ccccc4)cnc32)cc1	-5	1	-1	20	8	0.8
Cc1ccccc1CNCc1cccnc1	4	1	-1	16	-2	0.8
CC(=O)NC(NC(C)=O)c1ccc(N(C)C)cc1	2	/	/	/	2	/
CCOC(=O)n1c(=O)n(Cc2ccc(Cl)cc2Cl)c2ccccc21	6	0.4	63*	19	-6	0.8
COc1ccc(CNC(=O)c2ccc(S(=O)(=O)N3CCCC3)cc2)cc1OC	16	1	4	48	-13	0.5
CC(OC(=O)CNC(=O)C12CC3CC(CC(C3)C1)C2)C(=O)Nc1ncc(Cl)cc1Cl (stereo unspecified)	2	0.5	54*	39	-2	0.6
CC(C)c1ccc(CN(C(=O)C2COc3ccccc3O2)C2CCS(=O)(=O)C2)cc1 (stereo unspecified)	7	1	5	32	-7	0.7
CS(=O)(=O)N1CCc2cc(S(=O)(=O)N3CCN(Cc4ccc5c(c4)OCO5)CC3)ccc21	-4	0.9	10	12	6	0.9
CCNc1ccccc(C(=O)/C=C/c2ccc3c(c2)OCO3)c1=O	-4	0.1	85*	37	4	0.6
